KB-V1 cytotox: kills drug-selected multidrug resistant KB-V1 cells; KB-V1 MDR cells viability, CellTiter-Glo, 72 h; 400,000 compounds, 3.4% hits; Potency, µM (top dose mostly 46.1 µM), most hits filed as cytotoxic; AID 1347076; also: nearly all actives have a fitted effect of over 60% in size
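Following 72 h at 37 degrees C with compound, KB-V1 cell viability was read by CellTiter-Glo luminescence, medium being phenol-red-free DMEM plus 10% FBS; concentration-response parameters came from normalized, curve-fitted qHTS data.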
MCF10A rereplic: DNA re-replication induction in MCF 10a cells. MCF 10A DNA re-replication, Hoechst nuclear intensity, 48 h. Potency, µM (highest dose often 46.1 µM), actives largely listed as activators. 350,000 compounds, 2.9% hits. AID 624296; also: nearly all actives have a fitted effect of over 50% in size
KB-3-1 cytotox: kills parental KB-3-1 adenocarcinoma cells; Potency, µM (titrated, usually from 46.1 µM), most hits filed as cytotoxic; 400,000 compounds, 1.4% hits; KB-3-1 viability, CellTiter-Glo ATP luminescence, 72 h; also: nearly all actives have a fitted effect of over 60% in size
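Cells are dispensed, compounds pinned in, plates held at 37 °C for 72 h, then CellTiter-Glo is added and luminescence read after 10 minutes. Cell line: parental KB-3-1 in phenol-red-free DMEM, 10% FBS.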
HT1080 IDH1KD tx: HT-1080 IDH1 knockdown cell toxicity (counter line); HT-1080 IDH1 knockdown viability, ATP luminescence, 48 h; Potency, µM (series often up to 46.1 µM), hits mostly cytotoxic; 360,000 compounds, 2% hits; AID 686971
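Cytotoxicity counter-line: IDH1KD HT-1080, 48 h, CellTiter-Glo. Curves classed by r2, magnitude and activity.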
HT1080-NT tox: kills 2HG-producing HT-1080-NT fibrosarcoma cells; HT-1080-NT fibrosarcoma viability, CellTiter-Glo ATP luminescence, 48 h; Potency, µM (series often up to 46.1 µM), hits mostly cytotoxic; 360,000 compounds, 1.6% hits;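 also: NT is the 2HG producing partner of a matched IDH1 knockdown line; nearly all actives have a fitted effect of over 55% in size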
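750 cells/well, RPMI + 5% FBS; 2 h settle, compound pin-transfer, 48 h at 37 degrees C. CellTiter-Glo 10 min RT, luminescence. Normalized to DMSO and media-only wells.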
SW480 rerep: induces DNA re-replication in SW480 colon adenocarcinoma cells; AID 624297; SW480 DNA re-replication, Hoechst DNA content imaging, 48 h; 340,000 compounds, 1.8% hits; Potency, µM (top dose mostly 46.1 µM), actives largely listed as activators; also: nearly all actives have a fitted effect of over 55% in size
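Treated cells incubate 48 hr (37 C, 5% CO2), are stained 40 min with Hoechst, and nuclear fluorescence is enumerated; a rise in nuclei with high DNA signal marks re-replication.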
Large screens that a line does not name were inactive. Most compounds without a hit are left out; they make up all but 7.9% or so of the library. Calls follow the shape of the dose curve; as a rule, active = well fitted curve in the direction sought with a large enough effect; inconclusive = small, poorly fitted or top-dose-only effect, or another doubt; inactive = no such curve, though single readings can be large; an effect the other way counts as inactive or inconclusive.

O=C(C1=C[C@@H](c2coc3ccccc3c2=O)C[C@@H](OCc2ccc(CO)cc2)O1)N1CCCCCCC1	MCF10A rereplic 1.3µM
Cc1ccccc1N(CC(=O)N/N=C/c1ccc(Cl)cc1)C(=O)c1ccccc1	KB-V1 cytotox 20.6µM, MCF10A rereplic 25.9µM, KB-3-1 cytotox inconclusive, SW480 rerep inconclusive
Cn1nnnc1SCc1csc(Nc2ccccc2)n1	none
COc1ccc(-c2noc(C3CCCN(C(=O)c4ccccc4)C3)n2)cc1 (centres undefined)	HT1080-NT tox inconclusive
O=S(Cc1cc(Sc2ccccc2)nc(-c2ccccc2)n1)c1ccccc1 (centres undefined)	KB-V1 cytotox inconclusive, MCF10A rereplic 23.1µM, KB-3-1 cytotox inconclusive, HT1080 IDH1KD tx inconclusive, HT1080-NT tox inconclusive, SW480 rerep inconclusive
O=C(c1ccccc1)c1ccc2nc(-c3ccco3)c(-c3ccco3)nc2c1	KB-V1 cytotox inconclusive, MCF10A rereplic inconclusive, HT1080 IDH1KD tx 18µM, HT1080-NT tox inconclusive, SW480 rerep inconclusive
Cc1cccc(CNC(=O)CN2C(=O)CSc3c2c(C)nn3-c2ccccc2)c1	none (no result: MCF10A rereplic, HT1080 IDH1KD tx, HT1080-NT tox, SW480 rerep)
O=C(N/N=C/C(Br)=C\c1ccccc1)c1n[nH]c2c1CCC2	KB-V1 cytotox inconclusive, MCF10A rereplic inconclusive, HT1080 IDH1KD tx 0.56µM, HT1080-NT tox 0.32µM, SW480 rerep 0.52µM
N#Cc1c(NC(=O)c2cc(C3CC3)on2)sc2c1CCC2	MCF10A rereplic 3.3µM, KB-3-1 cytotox 13µM, HT1080 IDH1KD tx inconclusive, HT1080-NT tox inconclusive, SW480 rerep 21µM
C=CCn1c(SCC(=O)NC)nc2sc3c(c2c1=O)CCC3	KB-V1 cytotox 2.1µM
CCOC(=O)c1ccc(NC(=O)CSc2nnc(-c3ccncc3)n2-c2ccccc2)cc1	none (no result: MCF10A rereplic, HT1080 IDH1KD tx, HT1080-NT tox, SW480 rerep)
CCOC(=O)C1CCN(c2cc(C)nc3c(-c4ccccc4OC)c(C)nn23)CC1	none (no result: MCF10A rereplic, HT1080 IDH1KD tx, HT1080-NT tox, SW480 rerep)
Nc1nc(SCc2ccccc2)cc(SCc2ccccc2)n1	MCF10A rereplic 8.2µM
N#Cc1c(N)[nH]c(C(=O)c2ccccc2)c1-c1ccccc1Br	none (no result: MCF10A rereplic, SW480 rerep)
CC(=O)NC(C(=O)c1ccccc1)C(=O)c1ccccc1	SW480 rerep 0.517µM
Cn1c(=S)oc2ccccc21	MCF10A rereplic inconclusive
Cc1onc(-c2c(F)cccc2Cl)c1C(=O)Nc1sc2c(c1C(N)=O)CCC2	KB-V1 cytotox inconclusive, MCF10A rereplic 5µM, KB-3-1 cytotox inconclusive, HT1080 IDH1KD tx 14µM, HT1080-NT tox 11µM, SW480 rerep inconclusive
CN1C2CCC1/C(=C\c1ccccc1)C(=O)/C2=C\c1ccccc1	MCF10A rereplic inconclusive, KB-3-1 cytotox 7.3µM, HT1080 IDH1KD tx inconclusive, HT1080-NT tox inconclusive, SW480 rerep inconclusive
Oc1ccc(/C=N/Nc2ccc(C(F)(F)F)cn2)cc1	KB-3-1 cytotox inconclusive, HT1080 IDH1KD tx inconclusive, HT1080-NT tox inconclusive, SW480 rerep 9.2µM
Nc1cc(Cl)ccc1N1CCCCC1	none
O=C(CCCN1C(=O)/C(=C/c2cccc(Br)c2)SC1=S)Nc1ccccn1	KB-V1 cytotox 15µM, MCF10A rereplic inconclusive, KB-3-1 cytotox 5.8µM, SW480 rerep inconclusive
COc1cccc(C(c2sc3nc(-c4ccco4)nn3c2O)N2CCC3(CC2)OCCO3)c1 (centres undefined)	none (no result: MCF10A rereplic, HT1080 IDH1KD tx, HT1080-NT tox, SW480 rerep)
COc1cccc(C(=O)NC(=S)NCc2ccco2)c1	none
CCCCOc1ccc(CNC(=O)c2ccc(-c3nc(CN4CCc5ccccc54)c(C)o3)cc2)cc1	KB-V1 cytotox inconclusive, KB-3-1 cytotox 18µM (no result: MCF10A rereplic, HT1080 IDH1KD tx, HT1080-NT tox, SW480 rerep)
O=[N+]([O-])/C=C/c1cn(Cc2ccc(F)cc2)c2ccccc12	MCF10A rereplic inconclusive, HT1080 IDH1KD tx 11µM, HT1080-NT tox inconclusive, SW480 rerep inconclusive
Cc1ccc(CSc2nnc(-c3cccc(S(=O)(=O)N4CCOCC4)c3)n2CC(C)C)cc1	KB-V1 cytotox 4.6µM, KB-3-1 cytotox 23µM
CC(Oc1ccc(Cl)cc1Cl)c1nc(-c2ccc(NC(=O)c3ccco3)cc2)no1 (centres undefined)	KB-V1 cytotox 5.8µM
CCCCCc1c(-c2ccc(Br)cc2)ncn1CCc1ccccc1OC	KB-V1 cytotox 16µM, KB-3-1 cytotox inconclusive, HT1080 IDH1KD tx 21µM, HT1080-NT tox 16µM (no result: MCF10A rereplic, SW480 rerep)
N/C(Cc1ccc([N+](=O)[O-])cc1)=N\OC(=O)c1ccc([N+](=O)[O-])cc1	KB-V1 cytotox inconclusive
O=C(/C=C/c1ccc(F)cc1)NC(=S)NNC(=O)c1cnccn1	KB-V1 cytotox inconclusive, KB-3-1 cytotox 5.8µM
O=C(COc1ccc(Br)cc1)NC1CC1	none
CCCC(=O)Nc1cccc2c1CCCC2	none
CCCN(CCC)CCCNC(=O)c1cc2c(=O)oc3ccc(C)cc3c2s1	none (no result: MCF10A rereplic, HT1080 IDH1KD tx, HT1080-NT tox, SW480 rerep)
O=C(Nc1ccccc1)OCCc1ccccc1	none (no result: MCF10A rereplic, SW480 rerep)
Cc1nn(C(C)(C)C)c(OC(=O)C2CCCC2)c1S(=O)(=O)c1ccccc1	KB-V1 cytotox inconclusive, MCF10A rereplic inconclusive, KB-3-1 cytotox 21µM, HT1080 IDH1KD tx inconclusive, HT1080-NT tox inconclusive
N/C(Cc1ccc([N+](=O)[O-])cc1)=N\OC(=O)c1cccc(Br)c1	MCF10A rereplic inconclusive, SW480 rerep 11.6µM
CC(=O)N1N=C(c2ccc(C)cc2)OC1c1ccc(Br)cc1 (centres undefined)	MCF10A rereplic inconclusive
C/C(=N\Nc1ncnc2sc(C)c(C)c12)c1ccccn1	KB-V1 cytotox inconclusive, MCF10A rereplic inconclusive, KB-3-1 cytotox inconclusive, HT1080 IDH1KD tx 0.517µM, HT1080-NT tox 0.92µM, SW480 rerep inconclusive
O=C(NCc1ccco1)c1ccccc1NS(=O)(=O)c1ccc(Cl)s1	HT1080 IDH1KD tx inconclusive, HT1080-NT tox inconclusive
Cc1ccc(-n2cc(CNCCc3cscn3)c(-c3ccc(F)cc3)n2)cc1	MCF10A rereplic inconclusive, HT1080 IDH1KD tx 20.6µM, HT1080-NT tox 20.6µM
Cc1sc(NC(=O)C2c3ccccc3Oc3ccccc32)c(C(=O)OC(C)C)c1C	none (no result: MCF10A rereplic, HT1080 IDH1KD tx, HT1080-NT tox, SW480 rerep)
COc1ccccc1-c1cc(C(F)(F)F)nc(S(=O)(=O)CCCC(=O)O)n1	MCF10A rereplic inconclusive, HT1080 IDH1KD tx 8.9µM, HT1080-NT tox 11µM, SW480 rerep 3.5µM
CSc1ccccc1NC(=O)CN(C)CC(=O)c1c(C)[nH]c2ccccc12	KB-V1 cytotox 20.6µM
COc1ccc(C(c2c(O)ccc3ccccc23)N2CCOCC2)c(OC)c1 (centres undefined)	MCF10A rereplic 3.3µM, HT1080 IDH1KD tx inconclusive, SW480 rerep inconclusive
O=C1NC(=S)SC1=Cc1ccc(Cl)cc1	MCF10A rereplic 9.2µM, HT1080 IDH1KD tx inconclusive, SW480 rerep inconclusive
O=C(NN=Cc1c(O)ccc2ccccc12)C1CC1	KB-V1 cytotox inconclusive, KB-3-1 cytotox inconclusive, HT1080 IDH1KD tx 12µM, HT1080-NT tox inconclusive, SW480 rerep inconclusive
O=C(CCNc1ccc(F)cc1)c1cccc([N+](=O)[O-])c1	MCF10A rereplic inconclusive, HT1080 IDH1KD tx inconclusive, HT1080-NT tox inconclusive, SW480 rerep inconclusive
Cc1nc2cc(NC(=O)c3ccc(Cl)cc3)ccc2n1C	SW480 rerep inconclusive

Screens: PubChem BioAssay, National Center for Advancing Translational Sciences (NCATS)
